# Measurements published in the supplement of paper PMC11417369.
# ± gives the standard deviation of the averaged measurements. In all, about 25,000 sequences were measured (“ln(normalized median fluorescence intensity)”: median about 7.9, highest 2% from about 11 on). The full list was thinned out, with the highest values kept by preference.
# Test system: PfAP2-I AP2 domain 3 (GST-tagged)
# Experiment: gcPBM binding intensity (ln(normalized median fluorescence intensity)); higher = stronger DNA binding
# Summary of the method: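 Binding of GST-tagged P. falciparum DNA-binding domains, expressed in E. coli and used at about 25 μg on average, was carried out for 1 h in 1× PBS containing 1% milk, 0.2 mg/ml BSA, 0.5% salmon testes DNA and 0.03% Triton X-100. The target was an Agilent 4 × 180k array of primer-extended double-stranded 36-bp intergenic genomic probes plus negative controls, read with Alexa488 anti-GST antibody at 488 nm. Binding intensity is the highest Masliner-normalised natural-log median intensity across replicate spots of either probe orientation.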
row,Sequence,gcPBM binding intensity (ln)
1,TTTTTTTTTCTTCTTTTCAAATTTAAGAAATTATAA [CACACA_negctrl_site18],7.55 ± 0.57
2,TTAAAATAGATATTAGTGCAAAAAAAAAAAAATAAA,10.7 ± 0.23
3,TCCTTATATTTGCACACACACACAAGAAAATGAAAA [CACACA_site6613],10.3 ± 0.54
4,TTTTTTTTTTGTAATTGTACTTTTTTAATACTTCTA [XGTACX_site4195],7.74 ± 0.82
5,AATTTATATAATTTTGTGCACAATATTCATGTATAT,11 ± 0.14
6,AAGAAAGACATTACGTGTACCAAACAACCTACCAAC [XGTACX_site4219],8.22 ± 0.25
7,ATGATATGCAATTTAGTGCATAACAAAATTGGTATA,10.9 ± 0.49
8,TGTCATGATACATACACACACATACACATACACATA [CACACA_site2135],8.05 ± 0.42
9,TTGAAAAATGAGCACACACACAAATACATACATATT [CACACA_site3231],7.97 ± 0.36
10,AAAAAAAAAATACAGGTGCAATAAGAAAAAAATGGT,11.4 ± 0.57
11,TTTTTAAAATATTTAACACACAATTATAATGCATAA [CACACA_site3932],8.885 ± 0.035
12,ATTTCGTAATTTATATCACACACATATATATATAAT [CACACA_site9021],8.06 ± 0.53
13,ATAATCAACATTAGGTGTACAAAATATGTATGTTTT [XGTACX_site6696],8 ± 0.59
14,GGAAATAATATTATTACACACCAAAATGTATAAAAA [CACACA_site4036],8.36 ± 0.85
15,TATTTCACTTTTTGTCTGCACTAAAATTTTATGGTA,9.46 ± 0.32
16,TAAAAAAAAAAGTATACACACTTCTTAATGTCAACA [CACACA_site4818],7.36 ± 0.46
17,CCTTTCCTTTTATAAGTGCATATAACAAATGTATAC [GTGCAC_site9872],10 ± 0.11
18,AAAGAAATTATTTGTTGTACATATGTTATTTTTTTT [XGTACX_site7570],7.75 ± 0.25
19,TGTGTAATATTCTGTTGTACATAACTCATAAATAAA [XGTACX_site5308],7.95 ± 0.31
20,TATATTCAAAATGGTACACACAATATTTAATTGTGC [CACACA_site2631],7.68 ± 0.34
21,TAACTTAATTTTAATGCACACAATTTATATATATAT [CACACA_site6022],11.2 ± 0.52
22,TATGTATTTTTATGCACACATGCGTGGCTTATATAA [CACACA_site387],10.9 ± 0.13
23,AATGGGTTACACATATGTACATAAAATATAAAAAAT [XGTACX_site3440],8.06 ± 0.73

row,Sequence,gcPBM binding intensity (ln)
1,GGGAAAATAAATAAAGTGCAGATATTAAAAGTTGTA,8.85 ± 0.31
2,ATAAGAATATATAGAGTGCGTTGAAGAATTATAATA,9.89 ± 0.27
3,TTCCTTTGTTGTCGTTGTACTTATATGGTTATAATT [XGTACX_site3082],8.29 ± 0.64
4,ATAATAAAAATAAGAGAATAAAAATGCAATTTAATG [CACACA_negctrl_site878],7.95 ± 0.47
5,ATACATACATATGTATGTACGTATGTATGTATGTAT [XGTACX_site3853],8 ± 0.2
6,AATTTTTTTTTCTTTTGTACGTAAATATGTGTAGGC [XGTACX_site215],8.33 ± 0.26
7,TATGTAATAAAATATACACACAATATACTTATATAT [CACACA_site3682],7.53 ± 0.55
8,AATACACATAATACATGTACTCACATTGTTATAACA [XGTACX_site4129],8.04 ± 0.53
9,AAAATCTAATATAATGCACACATAAAAAAAAAATCA [CACACA_site8871],11 ± 0.68
10,TATATGTATGTTTGTGTGCACACATAAATATTATAT,9.79 ± 0.042
11,TTCATTTTATTTTAAGTGCATATTTTTATTTTTTTG,8.82 ± 0.099
12,AAAAATAATGCACATATATATAATATGTATATGTAT [CACACA_negctrl_site443],11 ± 0.6
13,AACGGGTAATGCACAAAAAAAAAAAAATAAAATAAA [TGCATGCA_negctrl_site474],11.4 ± 1
14,ATTTTTATTTTATATACACACAATAATAATATAATA [CACACA_site4015],7.83 ± 0.43
15,TAAATATATTTCATGACATGCAACTTGTTTTTTTGT [TGCATGCA_site456],7.63 ± 0.7
16,ATATATATATATGTTTATTTATTTGAACGATTGTGG [CACACA_negctrl_site828],9.4 ± 0.56
17,GAGAGGTATCAAAAATGTACACATATATATATGTAT [XGTACX_site5611],7.79 ± 0.47
18,TGTTCTATTCTATTATTATTTACAAATTATAAATAA [GTGCAC_negctrl_site232],7.89 ± 0.37
19,CTTATAAGAATACTAGTGCACATAATTTAACGAAAA,11 ± 0.59
20,ATATGAAACATGAAGGTGCATAATGTGTATATTTAT,11.3 ± 0.69
21,ATATATTTTATATGTGTGCACTATATATATATATAT,11.4 ± 0.3
22,TTTTTTGAATTTAAAAGTACAGGCTTTTACCAAATA [XGTACX_site1356],7.7 ± 0.45
23,TAAAATATGTCATGGGTGCTTCTTTTTATACCTATG [GTGCAC_site9888],8.49 ± 0.38
